Most compounds without a hit are left out; they make up all but 21% or so of the library.
Shiga inhibitor: Shiga toxin inhibition | Vero cells, Shiga toxin protein synthesis inhibition reporter | inhibition, % at 38.7 µM | 290,000 compounds, 9.2% hits; in the data active = inhibition mostly above about 28%, no sharp cut-off; inactive = mostly below about 43%; also: 0% is about no effect
Pf growth 96h: P. falciparum growth inhibition at 96 hours; P. falciparum luciferase reporter growth, 96 h; Potency, µM (doses to about 28.7 µM), for inactives: at the top dose activity change, negative = inhibition, usual class: inhibitors; 320,000 compounds, 6.9% hits; AID 504834; active = well fitted inhibition curve with a large enough effect; inconclusive = small, poorly fitted or top-dose-only effect, or another doubt; inactive = no such curve, though single readings can be large or run the other way; also: potency is read from the fitted curve at half-maximal effect; % is scaled to controls: 0 for no effect and ±100 for the full control effect
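Plates of compound plus infected erythrocytes (2% hematocrit, 0.05% parasitemia final) incubate 96 hours, 37 C, 5% CO2. Detection reagent added; reduced luminescence from the parasites' luciferase reporter flags inhibition.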
Pf growth 48h: inhibits P. falciparum growth in the first generation, 48 h; P. falciparum luciferase growth in erythrocytes, 48 h; Potency, µM (doses to about 28.7 µM), for the others: top-dose activity change, negative = inhibition, actives largely listed as inhibitors; 310,000 compounds, 5.9% hits; active = well fitted inhibition curve with a large enough effect; inconclusive = small, poorly fitted or top-dose-only effect, or another doubt; inactive = no such curve, though single readings can be large or run the other way; also: potency is read from the fitted curve at half-maximal effect; % is scaled to controls: 0 for no effect and ±100 for the full control effect
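Growth was read as firefly luciferase luminescence after a 48 h, 37 C, 5% CO2 exposure of compounds to reporter-bearing P. falciparum cultures (0.1% parasitemia, 2% hematocrit final) in Albumax-supplemented RPMI 1640.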
CHX counter: affects cycloheximide protein synthesis inhibition readout, counter-screen; cell reporter, cycloheximide protein synthesis inhibition counterscreen; max response, %; 300,000 compounds, 12% hits; in the data active = max response mostly above about 13%, no sharp cut-off; inactive = mostly below about 14%; also: read at 38.3 µM for the half of the compounds with a filed dose; 0% is about no effect
NS1 function inh: influenza NS1 inhibition. 270,000 compounds, 0.4% hits. Potency, µM (top dose mostly 46.1 µM), without a hit: at the highest dose activity, positive = more growth. AID 2326; also: potency is read from the fitted curve at half-maximal effect; actives are rising curves; nearly all actives have a fitted effect of over 50% in size
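OD600 was taken as the measure of yeast growth restored by compound in an NS1-expressing S. cerevisiae strain. Cells had been washed out of glucose medium and diluted 1:100 into galactose -URA medium, pH 6.0.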
SARS PLP yeast: inhibitors of SARS-CoV papain-like protease in yeast. 330,000 compounds, 0.19% hits. AID 485353. S. cerevisiae expressing SARS-CoV PLpro, growth rescue. Potency, µM (titrated, usually from 32.9 µM), for the others: top-dose activity, positive = growth rescue, most hits filed as activators; also: potency is read from the fitted curve at half-maximal effect; 0% is about no effect; nearly all actives have a fitted effect of over 55% in size
* marks the source's active call; other numbers are inactive results; i = inactive; ? = inconclusive; · = no result shown. Unless noted, calls follow the shape of the full dose curve.

SMILES | Shiga inhibitor | Pf growth 96h | Pf growth 48h | CHX counter | NS1 function inh | SARS PLP yeast
COc1ccc(-c2csc(NC(=O)c3ccccc3F)n2)cc1 | · | ? | -9% | 15* | -19% | 4%
O=C1CCSc2ccc(Cl)cc2N1Cc1ccccc1 | -9 | 14% | 8% | -2 | 2% | -2%
Oc1ccc(Br)cc1C1C=C(c2ccc3c(c2)OCO3)NC(c2ccc(F)c(Br)c2)N1 (stereo not given) | 93* | · | · | 54* | · | ·
COc1ccccc1/C=C1/SC(=O)N(CCC(=O)Nc2ccc(S(=O)(=O)Nc3nccs3)cc2)C1=O | -12 | 13µM* | -21% | -2 | 16% | 2%
Cc1ccc(CNCC(O)(c2ccccc2)c2ccc(Cl)cc2)cc1 (stereo not given) | 9 | 1.7µM* | 0.83µM* | -1 | · | 2%
Cc1ccc(S(=O)(=O)Nc2cccc(C(=O)NCC3CCCO3)c2)cc1F (stereo not given) | · | -2% | -7% | · | · | 2%
CCOC(=O)C(=NCCCN1CCOCC1)NNc1cccc(C(F)(F)F)c1 | 19 | 0% | 2% | -8 | · | -6%
COC(=O)c1cn(NC(=O)c2ccc(OC)c(OC)c2)c(=O)c2ccccc12 | 14 | 13µM* | ? | -1 | 5% | 9%
O=C(Nc1cccc(S(=O)(=O)NC2=NCCC2)c1)C1CC(=O)N(c2ccc3c(c2)OCCO3)C1 (stereo not given) | 17 | 1% | -28% | 11 | · | 0%
C=CCN(c1ccccc1)S(=O)(=O)c1cccc(C(=O)Nc2ncccc2O)c1 | · | ? | 59% | · | · | 5%
C/C(=N\NC(=O)c1cc(C)oc1C)c1ccc(N2CCOCC2)cc1 | 54* | 0% | 12% | 37* | · | -2%
c1ccc2c([C@@H]3CCN(CCN4CCOCC4)C3)c[nH]c2c1 | · | · | · | · | 2% | ·
O=C1C(Cl)=C(NCCN2CCOCC2)C(=O)c2ccccc21 | 63* | ? | ? | 32* | -3% | 0%
O=S(=O)(/N=C(\c1ccccc1F)N1CCCCC1)c1ccccc1 | 14 | -25% | -22% | -4 | -11% | 13%
COc1cc(-c2nc(-c3ccccc3)c(-c3cccs3)[nH]2)cc(OC)c1O | 9 | 1.9µM* | · | 7 | 18% | -6%
COc1cccc2cc(CC(=O)c3ccc(C)cc3C)c(=O)oc12 | 73* | -6% | -10% | 55* | -3% | -2%
COc1cccc(C2=Nn3c(nnc3-c3ccccc3O)SC2)c1 | -6 | -22% | 13µM* | -1 | 3% | -7%
O=C(C1=C[C@@H](C2CC2)C[C@@H](OCCCCO)O1)N1CCN(Cc2ccccc2)CC1 | -7 | -18% | -26% | -2 | 4% | 0%
COc1ccc(-c2cc(-c3ccccc3)nc(NN)n2)cc1OC | 35 | ? | ? | 17* | ? | 1%
CC1CCN(CCCNC(=O)C2CCC(CNS(=O)(=O)c3ccccc3)CC2)CC1 (stereo not given) | -4 | 12µM* | 21% | -3 | -13% | 0%
Cc1nn(Cc2noc(C(=O)NCc3ccccn3)n2)c(C)c1Br | -3 | 49% | 17% | -13 | -5% | -8%
CCC1CCCCN1C(=O)CCS(=O)(=O)c1ccc2c(c1)CCN2C(C)=O (stereo not given) | 21 | -26% | -15% | -1 | -2% | 2%
O=C(Nc1nnc(-c2ccc3c(c2)OCCO3)o1)c1ccc(Cc2ccccc2)cc1 | -19 | 36% | · | -6 | -3% | 6%
COc1cccc(C(=O)OCC(=O)c2c(N)n(C)c(=O)n(C)c2=O)c1 | · | 3% | -23% | · | · | -3%
CC(=O)N1c2ccc3ccccc3c2C(C)CC12CCCCC2 (stereo not given) | -9 | · | · | -4 | -49% | -21%
SMILES | Shiga inhibitor | Pf growth 96h | Pf growth 48h | CHX counter | NS1 function inh | SARS PLP yeast
COc1ccc(Nc2ncnc3ccccc23)c(OC)c1 | 13 | -15% | 64% | 8 | -4% | 2%
Cc1cccc(C(=O)NC(C(=O)Nc2ccccc2N2CCOCC2)C(C)C)c1 (stereo not given) | -21 | ? | ? | -2 | · | -1%
COc1ccccc1C(=O)NCCC(=O)Nc1cccc(C)n1 | 13 | 41% | 20% | 22* | -11% | -5%
CN(C)S(=O)(=O)c1ccc(-c2cn3ccccc3n2)cc1 | 65* | 5% | · | 35* | -4% | -22%
O=C(NCC1CCCO1)c1ccc2c(c1)N(Cc1ccccc1)C(=O)CS2=O (stereo not given) | -2 | -16% | ? | -3 | -3% | 4%
COc1ccc(OCC(=O)c2c[nH]c3ccccc23)cc1 | 54* | 42% | 0% | 45* | · | -1%
CCOC(=O)c1nnn(-c2nonc2N)c1-c1ccc(OC)cc1 | -9 | ? | 2.1µM* | -1 | -3% | 2%
Cc1nn(-c2cccc(C(=O)O)c2)c(C)c1[N+](=O)[O-] | -10 | -30% | -7% | 4 | · | -3%
O=C(COc1ccccc1Cl)NCCCNC(=O)c1cccnc1 | -10 | 12% | -3% | -4 | 1% | -4%
O=C(O)c1ccccc1C(=O)NNc1ccc(F)cc1F | -17 | 9% | 21% | -6 | · | 0%
O=C(N/N=C/c1ccccc1[N+](=O)[O-])c1ccc(CN2CCOCC2)cc1 | -19 | 9.3µM* | 25% | 16 | -9% | -1%
CCCCN(C(=O)c1ccc(Cl)c(S(=O)(=O)N2CCOCC2)c1)c1c(N)n(CCC)c(=O)[nH]c1=O | 15 | -13% | 4% | 3 | -3% | 2%
COc1cccc(NC(=O)CN(C)C(=O)c2ccc(-c3ccc(Cl)cc3)o2)c1 | · | 5.9µM* | 1.7µM* | · | · | -20%
Cc1cc2cc(CNC(=O)c3ccc(Br)o3)ccc2n1C | -6 | 9.3µM* | ? | -6 | -1% | 0%
COc1cccc(/C=N\NC(=O)c2ccc(Cn3cc(Br)c([N+](=O)[O-])n3)o2)c1O | 56* | ? | ? | 44* | 28% | 5%
COc1ccc(OC)c(C(=O)c2ccc(C(=O)N3CCCCC3)cc2)c1 | 10 | ? | -18% | -3 | -13% | -3%
CCCCc1ccc(S(=O)(=O)NCCCN2CCCC2=O)cc1 | -2 | -5% | 23% | -3 | 10% | 4%
O=C1C(Cl)=C(NCCCO)C(=O)c2ccccc21 | 13 | · | ? | 14* | -49% | -10%
Cc1ccc(C(=O)N2CCCCC2)cc1S(=O)(=O)N1CCCCCC1 | -9 | 8.3µM* | ? | 11 | 2% | -4%
Cc1ccc(S(=O)(=O)Nc2cccc(C(=O)N3CCN(c4ccccc4O)CC3)c2)cc1F | · | ? | 1.5µM* | · | · | -2%
Cn1c(C(=O)NCC2CCCO2)cc2c(=O)n(C)c3ccccc3c21 (stereo not given) | 11 | ? | 13% | -3 | -5% | -2%

Screens deposited in PubChem by National Center for Advancing Translational Sciences (NCATS).
